# PubChem BioAssay
# Activity calls are given as the source filed them.
# Key:
# [1] = binders of probe aFSTL3 on microarray, primary screen, stem cell growth factor project, biochemical, small-molecule microarray, fluorescence 635/667 (AID 1064); details: higher = more signal;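 also: measures binding of the biotinylated anti-FSTL3 antibody to printed compounds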
# [2] = binders from COS7 lysate, DM2A8 probe, primary screen, torsin A project, cell lysate, small-molecule microarray, fluorescence 635/667 (AID 1065); details: higher = more signal, COS7 lysate expressing mutant human TOR1A
# [3] = binders of probe aFGF2 on microarray, primary screen, stem cell growth factor project, biochemical, small-molecule microarray, fluorescence 635/667 (AID 1067); details: higher = more signal;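 also: measures binding of biotinylated aFGF2 protein to printed compounds on slides; z-score merges feature fluorescence and signal-to-noise across triplicate slides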
# [4] = binders of probe aFGF10 on microarray, primary screen, stem cell growth factor project, biochemical, small-molecule microarray, fluorescence 635/667 (AID 1071); details: higher = more signal;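 also: score merges 667 nm spot intensity and signal to noise from triplicate slides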
# [5] = molecular target: Neurogenic locus notch homolog protein 2 (Homo sapiens) (UniProt Q04721); experiment: Notch2 binders on small-molecule microarrays, primary screen, biochemical, small-molecule microarray, 635 nm fluorescence, stem cell growth factors (AID 1073); details: Notch2 binding, higher = more signal
# Neurogenic locus notch homolog protein 2 (Homo sapiens), sequence (Q04721 whole entry, looked up, canonical isoform): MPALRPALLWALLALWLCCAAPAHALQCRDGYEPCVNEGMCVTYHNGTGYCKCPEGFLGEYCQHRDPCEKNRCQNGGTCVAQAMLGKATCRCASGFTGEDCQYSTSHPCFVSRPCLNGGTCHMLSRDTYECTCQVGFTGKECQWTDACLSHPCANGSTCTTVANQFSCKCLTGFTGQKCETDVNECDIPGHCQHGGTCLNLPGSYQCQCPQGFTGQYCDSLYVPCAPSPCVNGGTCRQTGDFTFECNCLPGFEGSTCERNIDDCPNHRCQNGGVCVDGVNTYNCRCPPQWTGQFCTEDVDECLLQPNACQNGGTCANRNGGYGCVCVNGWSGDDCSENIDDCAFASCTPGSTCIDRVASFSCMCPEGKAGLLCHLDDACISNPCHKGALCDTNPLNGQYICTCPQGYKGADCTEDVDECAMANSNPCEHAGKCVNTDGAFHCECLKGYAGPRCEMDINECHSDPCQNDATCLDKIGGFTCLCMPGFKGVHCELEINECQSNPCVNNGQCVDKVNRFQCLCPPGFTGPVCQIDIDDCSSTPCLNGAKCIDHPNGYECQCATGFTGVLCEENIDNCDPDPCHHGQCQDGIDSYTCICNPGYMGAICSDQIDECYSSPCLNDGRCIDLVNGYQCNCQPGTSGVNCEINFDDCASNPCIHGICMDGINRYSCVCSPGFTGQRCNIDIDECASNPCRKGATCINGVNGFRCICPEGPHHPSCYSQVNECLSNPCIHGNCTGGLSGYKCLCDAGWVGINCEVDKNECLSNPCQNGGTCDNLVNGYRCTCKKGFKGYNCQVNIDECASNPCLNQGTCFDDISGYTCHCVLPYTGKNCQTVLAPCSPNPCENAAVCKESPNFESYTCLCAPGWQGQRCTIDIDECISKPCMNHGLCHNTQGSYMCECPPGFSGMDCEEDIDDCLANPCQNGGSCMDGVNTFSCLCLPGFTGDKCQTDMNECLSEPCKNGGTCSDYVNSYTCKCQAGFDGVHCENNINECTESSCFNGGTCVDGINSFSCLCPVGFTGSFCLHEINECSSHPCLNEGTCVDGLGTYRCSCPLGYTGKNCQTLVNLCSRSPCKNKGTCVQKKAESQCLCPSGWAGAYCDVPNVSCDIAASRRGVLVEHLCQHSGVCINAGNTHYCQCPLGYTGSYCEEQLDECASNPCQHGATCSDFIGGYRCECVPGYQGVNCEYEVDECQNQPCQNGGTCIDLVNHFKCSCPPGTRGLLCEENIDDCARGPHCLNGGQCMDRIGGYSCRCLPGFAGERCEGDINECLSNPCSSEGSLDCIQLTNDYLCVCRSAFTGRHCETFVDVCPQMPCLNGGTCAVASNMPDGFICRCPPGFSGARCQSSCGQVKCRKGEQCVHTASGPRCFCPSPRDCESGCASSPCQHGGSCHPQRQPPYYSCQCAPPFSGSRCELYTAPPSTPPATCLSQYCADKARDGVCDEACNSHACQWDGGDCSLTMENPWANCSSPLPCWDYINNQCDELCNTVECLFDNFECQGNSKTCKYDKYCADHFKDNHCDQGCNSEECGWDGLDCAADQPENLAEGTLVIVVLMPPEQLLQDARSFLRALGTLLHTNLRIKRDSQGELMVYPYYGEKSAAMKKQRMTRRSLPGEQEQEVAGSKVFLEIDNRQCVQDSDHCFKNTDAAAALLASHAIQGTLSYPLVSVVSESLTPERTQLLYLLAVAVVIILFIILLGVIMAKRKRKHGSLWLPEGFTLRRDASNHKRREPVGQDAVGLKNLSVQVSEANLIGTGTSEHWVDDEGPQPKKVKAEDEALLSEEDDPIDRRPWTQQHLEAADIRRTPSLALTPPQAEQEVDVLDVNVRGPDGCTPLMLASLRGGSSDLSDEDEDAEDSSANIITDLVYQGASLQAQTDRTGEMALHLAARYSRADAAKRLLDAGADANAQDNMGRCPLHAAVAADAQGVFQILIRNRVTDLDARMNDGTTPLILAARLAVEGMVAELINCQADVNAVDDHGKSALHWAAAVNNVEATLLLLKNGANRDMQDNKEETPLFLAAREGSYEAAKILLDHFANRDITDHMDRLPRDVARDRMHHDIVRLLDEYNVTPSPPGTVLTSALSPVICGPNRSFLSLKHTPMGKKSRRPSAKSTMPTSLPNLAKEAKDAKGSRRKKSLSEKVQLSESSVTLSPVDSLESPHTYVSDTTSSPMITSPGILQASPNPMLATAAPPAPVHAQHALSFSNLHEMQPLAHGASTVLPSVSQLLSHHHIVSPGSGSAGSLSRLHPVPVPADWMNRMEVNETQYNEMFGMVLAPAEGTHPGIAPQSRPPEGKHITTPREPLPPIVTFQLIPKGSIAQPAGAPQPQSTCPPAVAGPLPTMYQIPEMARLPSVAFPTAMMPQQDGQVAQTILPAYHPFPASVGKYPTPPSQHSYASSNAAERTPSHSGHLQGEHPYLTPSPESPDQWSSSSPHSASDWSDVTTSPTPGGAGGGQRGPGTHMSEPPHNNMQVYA
# [6] = molecular target: Pro-neuregulin-1, membrane-bound isoform (Homo sapiens) (UniProt Q02297); experiment: NRG1 binders on small-molecule microarrays, primary screen, psychiatric disease protein project, biochemical, small-molecule microarray, fluorescence 635/667 (AID 1075); details: NRG1 binding, 635 nm fluorescence, higher = more signal;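 also: score combines 667 nm spot fluorescence with signal to noise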
# [7] = test system: Neuregulin-1 EGF-like domain; experiment: binders of neuregulin-1 EGF-like domain, primary screen, biochemical, small-molecule microarray, 635 nm fluorescence (AID 1081); details: small-molecule microarray binding, higher = more signal;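 also: binding of the protein to compounds printed on small-molecule microarray slides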
# [8] = FRG1 promoter luciferase signal modulators, primary screen, FRG1 inhibition for FSHD, cell-based, C2C12 myotubes, firefly/Renilla luciferase, luminescence (AID 1084); details: higher = more signal, called active from +8 up or from −8 down
# [9] = binders of probe aFST on microarray, primary screen, stem cell growth factor project, biochemical, small-molecule microarray, fluorescence 635/667 (AID 1086); details: higher = more signal;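 also: score merges 667 nm fluorescence with signal-to-noise of each printed compound spot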
# [10] = binders of probe aHhip on microarray, primary screen, stem cell growth factor project, biochemical, small-molecule microarray, fluorescence 635/667 (AID 1087); details: higher = more signal;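 also: score merges spot fluorescence at 667nm with spot signal to noise ratio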
# [11] = test system: PRMT1 (protein arginine N-methyltransferase 1); experiment: PRMT1 binders on small-molecule microarrays, primary screen, biochemical, small-molecule microarray, 635 nm fluorescence (AID 1088); details: small-molecule microarray binding, higher = more signal;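 also: binding of Prmt1 protein to compounds spotted on small-molecule microarray slides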
# [12] = yeast growth modulation, basal conditions, primary screen, YJM789 clinical isolate, OD600, 24 h (AID 1089);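 also: growth of clinical yeast isolate S. cerevisiae YJM 789 seeded 1000 cells per well; test concentration not given here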; details: S. cerevisiae YJM789 growth, higher = more signal, called active from +8 up or from −8 down
# [13] = fission yeast growth modulation, primary screen, strain 972, OD600, 24 h, no modulator (AID 1090);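 also: basal condition with compound alone and no growth modifier present; test concentration not given here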; details: S. pombe 972 growth, higher = more signal, called active from +8 up or from −8 down
# [14] = S. cerevisiae growth modulation with rapamycin, primary screen, strain BY4716, OD600, 96 h (AID 1091); details: higher = more signal, called active from +8 up or from −8 down; also: test concentration not given here
# [15] = molecular target: Torsin-1A-interacting protein 2 (Homo sapiens) (UniProt Q8NFQ8); experiment: LULL1 binders on small-molecule microarray, primary screen, cell lysate, human LULL1 lysate, 635/667 nm fluorescence (AID 1092); details: hLULL1 lysate binding, 635 nm fluorescence, higher = more signal;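 also: probe is lysate of COS7 cells overexpressing human LULL1; score merges per-feature 667 nm fluorescence with signal-to-noise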
# [16] = E. coli growth modulation, two-sided OD650, primary screen, E. coli filamentation project, strain DRC41, 24 h (AID 1093); details: OD650, 24 h, higher = more signal, called active from +8 up or from −8 down;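 also: MC1000 strain lacking acrAB efflux and sulA so SOS filamentation is blocked; test concentration not given here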
# [17] = small-molecule microarray binders of probe aLefty2, primary screen, biochemical, biotinylated probe, 635/667 nm fluorescence (AID 1094); details: higher = more signal;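 also: score merges spot fluorescence near 667 nm with spot signal-to-noise ratio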
# [18] = test system: Noggin (protein binding on small-molecule microarray); experiment: Noggin binders on small-molecule microarray, primary screen, biochemical, 635/667 nm fluorescence (AID 1095); details: 635 nm fluorescence, higher = more signal;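 also: score merges 667 nm feature fluorescence with signal to noise over triplicate slides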
# [19] = molecular target: Neurogenic locus notch homolog protein 3 (Homo sapiens) (UniProt Q9UM47); experiment: NOTCH3 binders on small-molecule microarray, primary screen, biochemical, 635/667 nm fluorescence (AID 1096); details: NOTCH3 binding, 635 nm fluorescence, higher = more signal
# Neurogenic locus notch homolog protein 3 (Homo sapiens), sequence (Q9UM47 whole entry, looked up): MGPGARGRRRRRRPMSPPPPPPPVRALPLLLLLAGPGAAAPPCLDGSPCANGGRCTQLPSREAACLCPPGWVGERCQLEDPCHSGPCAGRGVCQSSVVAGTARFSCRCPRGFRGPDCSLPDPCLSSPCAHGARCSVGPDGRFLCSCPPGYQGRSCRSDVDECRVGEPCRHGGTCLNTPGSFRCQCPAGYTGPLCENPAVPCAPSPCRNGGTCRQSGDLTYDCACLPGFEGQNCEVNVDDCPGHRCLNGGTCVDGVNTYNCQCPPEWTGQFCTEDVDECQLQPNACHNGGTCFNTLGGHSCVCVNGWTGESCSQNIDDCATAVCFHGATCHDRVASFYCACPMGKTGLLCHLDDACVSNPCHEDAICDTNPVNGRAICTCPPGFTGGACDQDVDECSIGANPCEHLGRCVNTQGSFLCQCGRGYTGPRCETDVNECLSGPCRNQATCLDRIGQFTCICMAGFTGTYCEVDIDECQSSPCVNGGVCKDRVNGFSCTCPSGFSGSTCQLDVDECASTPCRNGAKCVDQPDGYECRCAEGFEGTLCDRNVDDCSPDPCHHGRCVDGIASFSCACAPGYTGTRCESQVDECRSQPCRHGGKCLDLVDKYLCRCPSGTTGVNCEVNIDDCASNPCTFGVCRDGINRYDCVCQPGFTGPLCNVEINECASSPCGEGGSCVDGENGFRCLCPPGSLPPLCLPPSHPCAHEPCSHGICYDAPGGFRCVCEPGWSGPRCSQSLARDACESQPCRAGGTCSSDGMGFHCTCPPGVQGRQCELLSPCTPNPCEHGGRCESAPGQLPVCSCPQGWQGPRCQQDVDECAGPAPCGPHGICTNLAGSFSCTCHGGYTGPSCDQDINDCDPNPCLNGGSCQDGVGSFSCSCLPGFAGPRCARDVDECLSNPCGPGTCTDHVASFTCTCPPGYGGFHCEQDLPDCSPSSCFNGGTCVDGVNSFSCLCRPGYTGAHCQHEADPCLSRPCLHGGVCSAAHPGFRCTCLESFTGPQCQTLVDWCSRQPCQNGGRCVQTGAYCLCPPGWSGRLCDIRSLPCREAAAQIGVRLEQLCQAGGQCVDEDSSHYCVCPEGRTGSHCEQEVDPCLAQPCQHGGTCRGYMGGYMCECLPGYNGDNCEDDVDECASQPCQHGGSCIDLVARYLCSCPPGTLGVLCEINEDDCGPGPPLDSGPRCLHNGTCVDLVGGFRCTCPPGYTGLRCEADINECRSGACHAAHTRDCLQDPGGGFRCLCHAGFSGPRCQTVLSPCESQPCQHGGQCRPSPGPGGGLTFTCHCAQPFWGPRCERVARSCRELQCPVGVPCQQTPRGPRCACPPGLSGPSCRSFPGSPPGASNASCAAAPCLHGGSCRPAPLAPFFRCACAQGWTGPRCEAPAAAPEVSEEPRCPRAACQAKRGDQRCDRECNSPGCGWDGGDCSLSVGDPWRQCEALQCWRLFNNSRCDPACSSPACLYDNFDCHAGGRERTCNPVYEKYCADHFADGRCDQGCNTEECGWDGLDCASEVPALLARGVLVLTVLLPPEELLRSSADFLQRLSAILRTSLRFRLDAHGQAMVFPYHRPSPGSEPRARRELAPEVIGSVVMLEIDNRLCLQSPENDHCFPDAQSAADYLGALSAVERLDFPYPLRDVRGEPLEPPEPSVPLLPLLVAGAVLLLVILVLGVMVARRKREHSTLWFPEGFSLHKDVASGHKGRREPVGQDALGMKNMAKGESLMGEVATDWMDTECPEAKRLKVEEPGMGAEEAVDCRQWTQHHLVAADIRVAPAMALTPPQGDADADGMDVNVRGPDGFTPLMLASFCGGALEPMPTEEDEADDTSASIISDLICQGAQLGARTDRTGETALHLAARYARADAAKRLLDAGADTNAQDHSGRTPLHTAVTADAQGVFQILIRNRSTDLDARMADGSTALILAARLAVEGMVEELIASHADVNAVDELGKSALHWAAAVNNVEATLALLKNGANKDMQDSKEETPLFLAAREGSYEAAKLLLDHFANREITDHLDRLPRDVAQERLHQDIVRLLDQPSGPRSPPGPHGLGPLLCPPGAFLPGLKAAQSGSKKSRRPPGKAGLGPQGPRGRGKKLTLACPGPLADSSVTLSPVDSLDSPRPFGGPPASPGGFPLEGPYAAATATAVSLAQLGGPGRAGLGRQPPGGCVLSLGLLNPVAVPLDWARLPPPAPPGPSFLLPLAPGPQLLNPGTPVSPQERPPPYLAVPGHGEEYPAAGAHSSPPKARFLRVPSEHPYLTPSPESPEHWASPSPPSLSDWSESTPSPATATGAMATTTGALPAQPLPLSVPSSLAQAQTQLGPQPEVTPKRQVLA
# [20] = small-molecule microarray binders of probe aEGFR, primary screen, biochemical, biotinylated probe, 635/667 nm fluorescence (AID 1097); details: higher = more signal;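 also: probe is a biotinylated anti-EGFR antibody binding compounds printed on slides; score combines fluorescence near 667 nm and signal to noise of each spot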
Structure (SMILES),composite z-score [1],composite z-score [2],composite z-score [3],composite z-score [4],composite z-score [5],composite z-score [6],composite z-score [7],z-score [8],composite z-score [9],composite z-score [10],composite z-score [11],z-score [12],z-score [13],z-score [14],composite z-score [15],z-score [16],composite z-score [17],composite z-score [18],composite z-score [19],composite z-score [20]
COC(=O)[C@]1(CO)N=C(c2ccc(OCCCO)cc2)O[C@@H]1c1ccccc1N=[N+]=[N-],0.0947,0.525,-0.0614,-0.0477,0.01,1.25,0.938,2.29 (inactive),0.138,-0.39,1.53,-0.726 (inactive),-0.683 (inactive),-1.12 (inactive),3.19,0.269 (inactive),-0.0639,1.82,0.298,-0.162
CC(C)CON=C1[C@H]2CCn3c(=O)n(-c4ccccc4)c(=O)n3[C@H]2[C@H](O)[C@@H]2O[C@H]12,-0.358,-0.0519,-0.102,0.325,0.532,-0.0371,0.323,-0.217 (inactive),0.204,-0.069,-0.317,-0.476 (inactive),0.0606 (inactive),-0.369 (inactive),-0.381,0.343 (inactive),-0.149,0.302,0.837,-0.228
CCOC(=O)CCN1C(=O)[C@H]2[C@H]3[C@H](O)[C@H](O)CC(=NOC[C@@H](O)COCc4ccco4)[C@H]3CC[C@H]2C1=O,-0.528,-0.0277,-0.0996,0.483,0.722,0.035,0.148,0.122 (inactive),0.132,0.28,1.46,-0.114 (inactive),-3.86 (inactive),-0.86 (inactive),0.756,0.09 (inactive),-0.188,0.474,0.921,0.0649
CC(CCC(=O)OC[C@H]1O[C@H](C#Cc2ccccc2)C=C[C@@H]1Oc1ccc(C)cc1)=NO[C@@H](C)c1cn([C@H](CO)Cc2ccccc2)nn1,-0.583,0.0364,0.0092,0.63,0.161,0.122,0.0865,1.02 (inactive),0.263,-0.327,0.668,0.846 (inactive),0.21 (inactive),12.2 (active),0.373,-0.434 (inactive),-0.145,0.237,0.281,-0.0461
CO[C@@H]1COC(=O)CC=C[C@@H](C)[C@@H]2C=C[C@H](O)[C@@H](COC(=O)[C@H](C)NC(=O)CC=C[C@H]1C)O2,-0.556,0.977,-0.15,0.321,0.268,-0.497,0.849,0.361 (inactive),0.277,0.351,1.54,-0.653 (inactive),-0.465 (inactive),-1.36 (inactive),-0.75,0.0967 (inactive),-0.212,1.42,0.868,0.0231
C=CCNC(=O)[C@H]1[C@@H]2C(=O)O[C@@H](c3ccccc3)[C@@H](c3ccccc3)N2[C@@H](c2ccc(O)cc2)[C@]12C(=O)N(C(=O)OCCOC)c1ccc(C#CC3=CCCCC3)cc12,0.484,1.24,0.008,0.72,1.05,2.03,1.06,-0.829 (inactive),2.01,1.75,1.54,0.576 (inactive),0.111 (inactive),1.12 (inactive),3.14,0.111 (inactive),0.862,1.78,1,-0.21
CC(C)c1ccc(NN2C(C(O)c3ccc4c(c3)OCO4)C=CC3C(=O)N(c4ccccc4)C(=O)C32)cc1 (stereo not given),0.542,0.461,0.0899,0.839,1.34,1.82,1.24,2.22 (inactive),1.07,0.103,1.21,-0.0261 (inactive),0.0855 (inactive),0.599 (inactive),3.5,0.0026 (inactive),0.304,1.01,1.1,-0.0845
COCCCNC(=O)[C@@]1(CCS(=O)(=O)c2ccccc2)N=C(c2ccc(OCCCO)cc2)O[C@H]1c1ccccc1,0.958,1.5,0.378,1.18,0.674,1.25,1.31,-1.23 (inactive),0.56,2.04,1.38,-0.67 (inactive),-0.692 (inactive),-0.757 (inactive),3.43,2.54 (inactive),0.888,0.0483,-0.0936,0.592
C=CC[C@@H]1C=C[C@H](ON=C[C@@H](OC)[C@H](C)C=CCC(=O)OC)[C@@H](CO)O1,-0.147,0.827,-0.0493,0.223,-0.203,0.161,0.528,0.813 (inactive),0.0886,-0.0346,0.325,0.78 (inactive),0.173 (inactive),0.634 (inactive),0.485,0.23 (inactive),-0.124,0.471,-0.39,0.0129
